# Results as given in the supplement of paper PMC10849652.
# About 8,800 targets were measured; listed, in parts, are those with a hit and a random draw of the rest. About 0.5% of all pairs of compound and target were hits. Values without a mark were called inactive.
# Compound: Cc1cn(-c2cc(NC(=O)c3ccc(C)c(Nc4nccc(-c5cccnc5)n4)c3)cc(C(F)(F)F)c2)cn1 [nilotinib]
# Experiment: log2 fold change, soluble protein after heating vs DMSO (PISA); higher = thermal stabilisation; K562 lysate, 10 uM; active = over 0.2 and 3.5 SD of the protein, either way, in both replicates (recomputed)
# Outline: (§1)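 Soluble protein was defined as the supernatant remaining after 21,000xg for 90 min, following pooling of heated aliquots and adjustment to 0.5% NP-40 at 4°C. Before that, crude K562 extract at 1 mg/mL protein in PBS pH 7.4 with 1 mM MgCl2 was treated with 10 μM compound for 30 min and heated for 3 min across 48°C-58°C. Quantification used TMTpro 16plex LC-MS/MS with channel sums equalised, and values are log-two fold changes in thermal stability relative to solvent controls from duplicates.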
# Chain of UniProt Q15208 (Q15208 whole entry, looked up): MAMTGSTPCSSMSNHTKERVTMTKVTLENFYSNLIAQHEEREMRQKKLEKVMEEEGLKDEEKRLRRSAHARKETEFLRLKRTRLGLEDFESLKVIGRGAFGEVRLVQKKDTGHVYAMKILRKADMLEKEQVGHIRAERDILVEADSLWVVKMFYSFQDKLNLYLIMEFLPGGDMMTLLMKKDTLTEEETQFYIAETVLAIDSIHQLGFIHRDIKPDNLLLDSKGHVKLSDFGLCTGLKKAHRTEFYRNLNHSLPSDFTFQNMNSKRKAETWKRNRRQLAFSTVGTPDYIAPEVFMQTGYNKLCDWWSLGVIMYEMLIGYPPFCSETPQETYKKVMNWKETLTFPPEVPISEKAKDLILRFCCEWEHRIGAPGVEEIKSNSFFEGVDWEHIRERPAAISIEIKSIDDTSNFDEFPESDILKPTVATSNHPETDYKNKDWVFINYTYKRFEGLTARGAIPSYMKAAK
# Chain of UniProt P05455 (P05455 whole entry, looked up): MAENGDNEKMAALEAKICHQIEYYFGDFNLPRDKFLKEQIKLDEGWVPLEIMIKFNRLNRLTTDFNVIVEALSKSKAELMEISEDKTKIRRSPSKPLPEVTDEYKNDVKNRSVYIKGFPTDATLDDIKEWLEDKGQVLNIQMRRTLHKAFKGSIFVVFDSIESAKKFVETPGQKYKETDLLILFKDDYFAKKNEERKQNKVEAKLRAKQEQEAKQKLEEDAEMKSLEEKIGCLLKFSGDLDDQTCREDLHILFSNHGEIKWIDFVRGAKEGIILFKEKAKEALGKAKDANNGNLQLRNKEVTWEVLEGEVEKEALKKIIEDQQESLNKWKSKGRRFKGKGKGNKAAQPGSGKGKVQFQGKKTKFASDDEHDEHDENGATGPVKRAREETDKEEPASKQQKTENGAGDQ
# Chain of UniProt Q92540 (Q92540 whole entry, looked up): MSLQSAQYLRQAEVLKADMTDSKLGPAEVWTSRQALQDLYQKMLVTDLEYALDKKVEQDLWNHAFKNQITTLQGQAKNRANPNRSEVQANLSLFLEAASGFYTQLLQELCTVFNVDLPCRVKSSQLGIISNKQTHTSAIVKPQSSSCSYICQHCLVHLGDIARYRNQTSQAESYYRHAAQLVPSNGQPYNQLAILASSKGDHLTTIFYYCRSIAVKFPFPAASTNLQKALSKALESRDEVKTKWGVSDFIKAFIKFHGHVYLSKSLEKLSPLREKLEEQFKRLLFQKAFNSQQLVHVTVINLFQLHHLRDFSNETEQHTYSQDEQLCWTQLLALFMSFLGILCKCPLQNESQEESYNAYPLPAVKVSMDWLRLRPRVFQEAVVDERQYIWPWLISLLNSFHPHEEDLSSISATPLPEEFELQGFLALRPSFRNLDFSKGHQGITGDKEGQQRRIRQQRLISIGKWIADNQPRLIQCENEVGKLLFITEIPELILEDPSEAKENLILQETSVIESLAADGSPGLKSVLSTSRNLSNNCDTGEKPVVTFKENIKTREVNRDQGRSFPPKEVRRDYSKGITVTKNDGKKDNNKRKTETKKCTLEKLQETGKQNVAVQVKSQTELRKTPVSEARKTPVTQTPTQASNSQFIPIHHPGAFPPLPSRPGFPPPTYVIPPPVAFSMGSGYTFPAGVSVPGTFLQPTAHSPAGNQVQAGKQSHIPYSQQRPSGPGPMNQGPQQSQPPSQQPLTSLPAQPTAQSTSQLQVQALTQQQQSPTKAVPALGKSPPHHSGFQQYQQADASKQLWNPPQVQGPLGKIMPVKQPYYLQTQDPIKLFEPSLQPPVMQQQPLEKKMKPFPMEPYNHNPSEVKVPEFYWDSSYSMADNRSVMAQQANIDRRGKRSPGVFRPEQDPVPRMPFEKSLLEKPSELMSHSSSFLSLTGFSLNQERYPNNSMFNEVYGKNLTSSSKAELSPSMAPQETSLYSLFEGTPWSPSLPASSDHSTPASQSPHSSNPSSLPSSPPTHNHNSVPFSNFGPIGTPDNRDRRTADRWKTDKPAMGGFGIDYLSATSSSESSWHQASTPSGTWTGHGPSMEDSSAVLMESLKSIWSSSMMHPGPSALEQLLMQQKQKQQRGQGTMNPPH
# Chain of UniProt P51532 (P51532 whole entry, looked up): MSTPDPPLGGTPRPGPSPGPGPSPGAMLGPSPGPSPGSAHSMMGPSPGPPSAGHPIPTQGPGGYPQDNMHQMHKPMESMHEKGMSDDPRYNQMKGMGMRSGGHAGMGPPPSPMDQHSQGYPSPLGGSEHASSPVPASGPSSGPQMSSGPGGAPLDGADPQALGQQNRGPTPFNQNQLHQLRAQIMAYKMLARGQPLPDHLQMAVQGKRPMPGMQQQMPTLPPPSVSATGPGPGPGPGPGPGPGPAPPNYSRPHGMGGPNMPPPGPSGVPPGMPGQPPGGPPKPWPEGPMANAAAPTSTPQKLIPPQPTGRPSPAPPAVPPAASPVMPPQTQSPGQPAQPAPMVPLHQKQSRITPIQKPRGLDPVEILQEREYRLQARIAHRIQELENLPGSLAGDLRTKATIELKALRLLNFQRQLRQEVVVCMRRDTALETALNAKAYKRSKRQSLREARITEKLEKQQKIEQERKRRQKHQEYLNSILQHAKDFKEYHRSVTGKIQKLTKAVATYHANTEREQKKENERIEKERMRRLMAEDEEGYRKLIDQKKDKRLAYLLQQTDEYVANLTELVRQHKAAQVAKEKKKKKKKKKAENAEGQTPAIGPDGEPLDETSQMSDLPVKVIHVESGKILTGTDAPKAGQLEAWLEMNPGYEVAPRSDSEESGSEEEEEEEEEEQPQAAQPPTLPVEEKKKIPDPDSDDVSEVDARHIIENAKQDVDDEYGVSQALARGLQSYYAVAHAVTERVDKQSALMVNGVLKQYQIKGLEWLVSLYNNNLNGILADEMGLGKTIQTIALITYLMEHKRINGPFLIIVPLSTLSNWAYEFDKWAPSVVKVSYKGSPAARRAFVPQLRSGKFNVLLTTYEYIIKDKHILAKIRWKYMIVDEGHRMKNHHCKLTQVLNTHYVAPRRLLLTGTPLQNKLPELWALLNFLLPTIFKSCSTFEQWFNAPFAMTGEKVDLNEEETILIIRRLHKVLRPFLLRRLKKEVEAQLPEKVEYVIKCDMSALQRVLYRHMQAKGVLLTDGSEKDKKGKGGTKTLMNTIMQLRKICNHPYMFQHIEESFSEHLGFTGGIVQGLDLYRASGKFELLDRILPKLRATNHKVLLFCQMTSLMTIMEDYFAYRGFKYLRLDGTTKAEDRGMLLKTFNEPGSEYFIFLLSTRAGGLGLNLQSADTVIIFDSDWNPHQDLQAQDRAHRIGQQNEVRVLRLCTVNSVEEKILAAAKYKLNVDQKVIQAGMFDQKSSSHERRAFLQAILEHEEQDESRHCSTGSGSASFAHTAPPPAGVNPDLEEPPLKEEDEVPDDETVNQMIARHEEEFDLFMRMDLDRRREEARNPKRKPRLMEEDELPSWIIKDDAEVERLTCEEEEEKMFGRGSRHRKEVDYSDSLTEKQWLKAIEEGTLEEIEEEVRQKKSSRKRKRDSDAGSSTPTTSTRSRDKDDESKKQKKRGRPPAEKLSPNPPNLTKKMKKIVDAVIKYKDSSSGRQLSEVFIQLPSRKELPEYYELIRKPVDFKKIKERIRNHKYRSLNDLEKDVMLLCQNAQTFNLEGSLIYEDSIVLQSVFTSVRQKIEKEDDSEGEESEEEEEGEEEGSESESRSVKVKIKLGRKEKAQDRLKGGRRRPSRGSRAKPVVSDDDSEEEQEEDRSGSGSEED
# Chain of UniProt Q9NTJ3 (Q9NTJ3 whole entry, looked up): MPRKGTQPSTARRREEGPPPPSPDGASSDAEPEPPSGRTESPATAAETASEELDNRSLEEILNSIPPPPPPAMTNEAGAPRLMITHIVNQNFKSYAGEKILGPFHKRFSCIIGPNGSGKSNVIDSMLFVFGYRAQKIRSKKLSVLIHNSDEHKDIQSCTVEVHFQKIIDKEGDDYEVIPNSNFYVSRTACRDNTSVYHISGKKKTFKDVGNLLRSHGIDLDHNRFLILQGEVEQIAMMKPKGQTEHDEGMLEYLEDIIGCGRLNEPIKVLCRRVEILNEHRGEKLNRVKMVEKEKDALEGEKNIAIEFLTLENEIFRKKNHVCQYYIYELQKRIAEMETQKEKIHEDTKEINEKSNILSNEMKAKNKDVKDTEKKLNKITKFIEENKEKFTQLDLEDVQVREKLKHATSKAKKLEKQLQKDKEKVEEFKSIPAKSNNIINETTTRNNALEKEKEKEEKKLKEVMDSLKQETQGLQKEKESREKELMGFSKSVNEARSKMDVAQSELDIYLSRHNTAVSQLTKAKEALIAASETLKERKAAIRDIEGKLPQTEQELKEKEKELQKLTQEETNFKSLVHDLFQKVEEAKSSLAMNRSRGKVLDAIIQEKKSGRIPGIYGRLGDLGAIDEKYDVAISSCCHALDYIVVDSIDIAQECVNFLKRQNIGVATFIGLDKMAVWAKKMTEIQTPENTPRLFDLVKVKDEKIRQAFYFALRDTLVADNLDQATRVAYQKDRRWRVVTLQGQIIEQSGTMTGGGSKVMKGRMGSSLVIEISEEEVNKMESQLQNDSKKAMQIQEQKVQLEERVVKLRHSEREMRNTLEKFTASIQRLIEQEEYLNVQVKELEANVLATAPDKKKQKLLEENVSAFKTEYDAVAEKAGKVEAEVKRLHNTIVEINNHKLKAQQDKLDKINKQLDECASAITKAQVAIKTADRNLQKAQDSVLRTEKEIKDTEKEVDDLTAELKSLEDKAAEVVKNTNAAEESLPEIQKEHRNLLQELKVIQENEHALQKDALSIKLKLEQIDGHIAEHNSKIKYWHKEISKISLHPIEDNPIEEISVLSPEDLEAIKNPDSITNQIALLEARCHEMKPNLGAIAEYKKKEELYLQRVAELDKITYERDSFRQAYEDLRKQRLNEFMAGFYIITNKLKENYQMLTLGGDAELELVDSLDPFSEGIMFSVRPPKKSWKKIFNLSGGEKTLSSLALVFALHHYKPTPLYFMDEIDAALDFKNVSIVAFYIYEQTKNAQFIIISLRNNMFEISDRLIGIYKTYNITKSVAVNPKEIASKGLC
# Chain of UniProt Q9UJC5 (Q9UJC5 whole entry, looked up): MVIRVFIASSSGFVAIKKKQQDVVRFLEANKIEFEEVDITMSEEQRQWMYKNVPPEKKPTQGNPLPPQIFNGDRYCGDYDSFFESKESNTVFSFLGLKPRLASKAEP
row,Target,log2 fold change
1,SPNS1 (UniProt Q9H2V7),0.04
2,SRM (UniProt P19623),0.026
3,STOML2 (UniProt Q9UJZ1),-0.017
4,SFN (UniProt P31947),-0.036
5,SMC1B isoform 3 (UniProt Q8NDV3),0.022
6,STK24 (UniProt B4DR80),0.031
7,STAU1 (UniProt O95793),-0.008
8,SPATS2 (UniProt Q86XZ4),-0.069
9,SMC4 (UniProt Q9NTJ3),-0.01
10,STK38 (UniProt Q15208),-0.009
11,SMG6 (UniProt Q86US8),-0.067
12,SMARCA4 (UniProt P51532),-0.002
13,SSBP3 (UniProt Q9BWW4),-0.005
14,STAT2 (UniProt P52630),-0.017
15,STUB1 (UniProt Q9UNE7),0.031
16,SHKBP1 (UniProt Q8TBC3),0.055
17,SSB (UniProt P05455),-0.013

row,Target,log2 fold change
1,SMG7 (UniProt Q92540),0.001
2,SMG1 (UniProt Q96Q15),-0.029
3,SRRT (UniProt Q9BXP5),-0.013
4,SHC1 isoform 6 (UniProt P29353),0.034
5,SH3BGRL2 (UniProt Q9UJC5),-0.001
6,SP1 (UniProt P08047),-0.035
7,SHCBP1 (UniProt Q8NEM2),-0.051
8,SH3BP5L (UniProt Q7L8J4),-0.056
9,SYNRG (UniProt Q9UMZ2),-0.007
10,STK26 (UniProt Q9P289),-0.033
11,SMC2 (UniProt O95347),-0.017
12,SLC11A2 isoform 3 (UniProt P49281),-0.099
13,SYF2 (UniProt O95926),-0.023
14,SMC6 (UniProt Q96SB8),0.006
15,SLC29A2 (UniProt Q14542),0.083
16,SNAP23 (UniProt O00161),0.001

# Compound: Cc1nc(Nc2n[nH]c3c2CN(C(=O)N[C@H](CN(C)C)c2ccccc2)C3(C)C)c2sccc2n1
# Experiment: as above
# Outline: as §1
row,Target,log2 fold change
1,SPNS1 (UniProt Q9H2V7),-0.025
2,SRM (UniProt P19623),-0.009
3,STOML2 (UniProt Q9UJZ1),-0.01
4,SFN (UniProt P31947),-0.007
5,SMC1B isoform 3 (UniProt Q8NDV3),-0.041
6,STK24 (UniProt B4DR80),0.298 (active)
7,STAU1 (UniProt O95793),-0.024
8,SPATS2 (UniProt Q86XZ4),0.042
9,SMC4 (UniProt Q9NTJ3),0.009
10,STK38 (UniProt Q15208),0.858 (active)
11,SMG6 (UniProt Q86US8),0.028
12,SMARCA4 (UniProt P51532),0.023
13,SSBP3 (UniProt Q9BWW4),0.061
14,STAT2 (UniProt P52630),0.006
15,STUB1 (UniProt Q9UNE7),-0.027
16,SHKBP1 (UniProt Q8TBC3),0.098
17,SSB (UniProt P05455),-0.014

row,Target,log2 fold change
1,SMG7 (UniProt Q92540),-0.034
2,SMG1 (UniProt Q96Q15),0.026
3,SRRT (UniProt Q9BXP5),-0.028
4,SHC1 isoform 6 (UniProt P29353),0.011
5,SH3BGRL2 (UniProt Q9UJC5),-0.001
6,SP1 (UniProt P08047),-0.02
7,SHCBP1 (UniProt Q8NEM2),-0.024
8,SH3BP5L (UniProt Q7L8J4),0.037
9,SYNRG (UniProt Q9UMZ2),0.012
10,STK26 (UniProt Q9P289),0.25 (active)
11,SMC2 (UniProt O95347),-0.005
12,SLC11A2 isoform 3 (UniProt P49281),-0.108
13,SYF2 (UniProt O95926),0
14,SMC6 (UniProt Q96SB8),0
15,SLC29A2 (UniProt Q14542),0.095
16,SNAP23 (UniProt O00161),0.015

# Compound: Cc1nc(Nc2ncc(C(=O)Nc3c(C)cccc3Cl)s2)cc(N2CCN(CCO)CC2)n1 [dasatinib]
# Experiment: as above
# Outline: as §1
row,Target,log2 fold change
1,SPNS1 (UniProt Q9H2V7),0
2,SRM (UniProt P19623),-0.008
3,STOML2 (UniProt Q9UJZ1),0.004
4,SFN (UniProt P31947),0.088
5,SMC1B isoform 3 (UniProt Q8NDV3),-0.004
6,STK24 (UniProt B4DR80),0.092
7,STAU1 (UniProt O95793),-0.004
8,SPATS2 (UniProt Q86XZ4),-0.073
9,SMC4 (UniProt Q9NTJ3),-0.03
10,STK38 (UniProt Q15208),-0.003
11,SMG6 (UniProt Q86US8),0.048
12,SMARCA4 (UniProt P51532),-0.042
13,SSBP3 (UniProt Q9BWW4),-0.015
14,STAT2 (UniProt P52630),-0.024
15,STUB1 (UniProt Q9UNE7),-0.037
16,SHKBP1 (UniProt Q8TBC3),0.117
17,SSB (UniProt P05455),-0.008

row,Target,log2 fold change
1,SMG7 (UniProt Q92540),0.003
2,SMG1 (UniProt Q96Q15),-0.021
3,SRRT (UniProt Q9BXP5),-0.087
4,SHC1 isoform 6 (UniProt P29353),0.046
5,SH3BGRL2 (UniProt Q9UJC5),0.077
6,SP1 (UniProt P08047),-0.028
7,SHCBP1 (UniProt Q8NEM2),-0.071
8,SH3BP5L (UniProt Q7L8J4),-0.023
9,SYNRG (UniProt Q9UMZ2),0.009
10,STK26 (UniProt Q9P289),0.102
11,SMC2 (UniProt O95347),-0.036
12,SLC11A2 isoform 3 (UniProt P49281),0.07
13,SYF2 (UniProt O95926),-0.036
14,SMC6 (UniProt Q96SB8),-0.021
15,SLC29A2 (UniProt Q14542),0.029
16,SNAP23 (UniProt O00161),0.045
